Assay [1] can be described thus: Nuclear factor erythroid 2-related factor 2/antioxidant responsive element (Nrf2/ARE) small molecule agonists: luciferase reporter gene qHTS assay in human keratinocytes (AID 1919969). Further: nearly all actives have a fitted effect of over 35% in size. Background: In a reporter assay the amount or activity of a reporter protein is the signal.
The target in assay [2] is Gonadotropin-releasing hormone receptor (Homo sapiens) (UniProt P30968). In words: Human gonadotropin-releasing hormone receptor (GnRHR) small molecule agonists, calcium flux assay in GnRHR-HEK293 cells (AID 1920063). Further: nearly all actives have a fitted effect of over 35% in size. Put shortly: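 Agonist mode: compounds at 15 concentrations, in triplicate, went onto calcium dye-loaded GnRHR-HEK293 cells. Intracellular calcium was then followed as 480/540 nm fluorescence at 1 s intervals over 3 min.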
Gonadotropin-releasing hormone receptor (Homo sapiens), sequence (P30968 whole entry, looked up): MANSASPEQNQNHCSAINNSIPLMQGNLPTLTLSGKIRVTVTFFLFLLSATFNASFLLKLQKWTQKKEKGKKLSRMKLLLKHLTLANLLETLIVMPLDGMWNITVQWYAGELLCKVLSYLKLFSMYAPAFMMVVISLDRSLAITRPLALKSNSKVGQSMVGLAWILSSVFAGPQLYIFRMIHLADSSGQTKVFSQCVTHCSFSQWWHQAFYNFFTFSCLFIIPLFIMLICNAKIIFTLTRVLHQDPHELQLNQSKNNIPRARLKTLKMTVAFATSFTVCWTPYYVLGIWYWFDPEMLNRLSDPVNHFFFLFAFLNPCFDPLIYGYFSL

The target in assay [3] is KiSS-1 receptor (Homo sapiens) (UniProt Q969F8). In words: Human kisspeptin (KISS1R) small molecule agonists, calcium flux assay in KISS1R-HEK293 cells (AID 1920064; active means well fitted activation curve with a large enough effect in the repeat runs). Put shortly: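 Agonist mode: intracellular calcium rise tracked at 1 s intervals over 3 min (480/540 nm) immediately after compound addition to dye-loaded KISS1R-HEK293 stable cells. Each compound tested at 15 concentrations in triplicate.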
KiSS-1 receptor (Homo sapiens), sequence (Q969F8 whole entry, looked up): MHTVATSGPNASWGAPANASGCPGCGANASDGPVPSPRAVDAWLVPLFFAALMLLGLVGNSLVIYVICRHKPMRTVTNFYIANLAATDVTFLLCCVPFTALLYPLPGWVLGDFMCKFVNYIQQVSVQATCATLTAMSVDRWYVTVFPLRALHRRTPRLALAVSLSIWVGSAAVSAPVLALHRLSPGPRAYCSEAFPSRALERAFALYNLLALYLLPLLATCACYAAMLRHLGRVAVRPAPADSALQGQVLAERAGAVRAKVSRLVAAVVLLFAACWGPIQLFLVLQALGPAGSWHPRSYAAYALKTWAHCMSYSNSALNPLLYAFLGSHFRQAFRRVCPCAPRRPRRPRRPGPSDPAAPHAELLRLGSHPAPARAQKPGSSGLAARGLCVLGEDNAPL
(In general: A change in cytosolic calcium serves as a functional read-out for many receptors and channels.)

Assay [4] in a line: G protein-coupled receptor (GPCR) small molecule agonists, calcium flux assay: HEK293 wild type cell line counter screen (AID 1920065). Put shortly: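 Calcium flux counter screen: compound added in agonist mode at 15 concentrations in triplicate to dye-loaded parental HEK293 cells. Fluorescence (480/540) read kinetically for 3 min; ATP served as positive control.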
Assay [5] in a line: p53 small molecule agonists, cell-based qHTS assay with human liver microsomes (AID 1963577). Put shortly: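 p53RE-bla reporter cells were pre-incubated 5 h at 37 C, then treated with compounds plus human liver microsomes (0.5 mg/mL final) and NADPH (0.5 mg/mL final) for 16 h at 37 C. Beta-lactamase activity was read by LiveBLAzer fluorescence after 2 h at room temperature.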
A general note: qHTS replaces the single test concentration by a dilution series.

A short description of assay [6]: p53 small molecule agonists, cell-based qHTS assay with human liver microsomes: qHTS cell viability counter screen (AID 1963579). Further: nearly all actives have a fitted effect of over 45% in size. Further: potency means the concentration at half of the fitted maximal effect. A digest of the protocol:
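p53RE-bla cells (4,000/well) were pre-incubated 5 h at 37 C, then given compounds in DMSO plus human liver microsomes (0.5 mg/mL final) and NADPH (0.5 mg/mL final) for 16 h at 37 C. Viability was read by CellTiter-Glo luminescence.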

Assay [7] can be described thus: p53 small molecule agonists, cell-based qHTS assay with rat liver microsomes: qHTS cell viability counter screen (AID 1963580). Further: nearly all actives have a fitted effect of over 45% in size. Further: potency means the concentration at half of the fitted maximal effect. Put shortly:
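Cytotoxicity counter screen: intracellular ATP measured by CellTiter-Glo luminescence in the same wells as the beta-lactamase reporter read, on HCT-116 p53RE-bla cells exposed 16 h at 37 C to compounds with rat liver microsomes and NADPH, each 0.5 mg/mL final.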

Assay [8] in a line: p53 small molecule agonists, cell-based qHTS assay: qHTS cell viability counter screen (AID 1963581). Further: nearly all actives have a fitted effect of over 45% in size. Further: potency means the concentration at half of the fitted maximal effect. A digest of the protocol: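 Counter screen read by CellTiter-Glo luminescence (ATP content, 30 min at room temperature), run in the same wells as the beta-lactamase reporter read. HCT-116 p53RE-bla cells saw compounds for 16 h at 37 C.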
Assay [9] in a line: p53 small molecule agonists, cell-based qHTS assay (AID 1963582; active means well fitted activation curve with a large enough effect in the signal ratio in the repeat runs, not every such curve was filed as active; the % refers to the signal ratio). Put shortly: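 Read-out is beta-lactamase FRET fluorescence after 2 h at room temperature with LiveBLAzer B/G substrate. p53 response element-bla cells were treated 16 h at 37 C with compounds in DMSO, added 5 h after seeding.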
Assay [10] concerns the target 5-hydroxytryptamine receptor 2A (Homo sapiens) (UniProt P28223). In words: 5-hydroxytryptamine receptor 2A (HTR2A) small molecule antagonists, cell-based qHTS assay (AID 1963586). Further: nearly all actives have a fitted effect of over 45% in size. Further: potency means the concentration at half of the fitted maximal effect. A digest of the protocol:
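CHO cells stably expressing human HTR2A were plated for 18 h at 37 C, then loaded with calcium dye for 1 h. Compounds were preincubated 5 min at room temperature before DOI (4 nM solution) was added. Kinetic fluorescence was read for 3 min.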

Assay [11] has the same target. In words: 5-hydroxytryptamine receptor 2A (HTR2A) small molecule agonists, cell-based qHTS assay (AID 1963587). Further: nearly all actives have a fitted effect of over 30% in size. A digest of the protocol:
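CHO cells stably expressing human HTR2A, plated 18 h, loaded with calcium dye 1 h at 37 C. Agonist mode: compounds added and intracellular calcium fluorescence recorded kinetically for 2 min at 1 sec intervals.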

For assay [12], the target named is Muscarinic acetylcholine receptor M1 (Homo sapiens) (UniProt P11229). In words: Cholinergic receptor muscarinic 1 (CHRM1) small molecule antagonists, cell-based qHTS assay (AID 1963588). Further: nearly all actives have a fitted effect of over 40% in size. Put shortly: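 Compounds were tested at 15 concentrations in three independent runs. Dye-loaded CHRM1-CHO cells were exposed 5 min at room temperature before stimulation by acetylcholine added at 50nM. Intracellular calcium was read kinetically on FDSS for 3 min.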
Muscarinic acetylcholine receptor M1 (Homo sapiens), sequence (P11229 whole entry, looked up): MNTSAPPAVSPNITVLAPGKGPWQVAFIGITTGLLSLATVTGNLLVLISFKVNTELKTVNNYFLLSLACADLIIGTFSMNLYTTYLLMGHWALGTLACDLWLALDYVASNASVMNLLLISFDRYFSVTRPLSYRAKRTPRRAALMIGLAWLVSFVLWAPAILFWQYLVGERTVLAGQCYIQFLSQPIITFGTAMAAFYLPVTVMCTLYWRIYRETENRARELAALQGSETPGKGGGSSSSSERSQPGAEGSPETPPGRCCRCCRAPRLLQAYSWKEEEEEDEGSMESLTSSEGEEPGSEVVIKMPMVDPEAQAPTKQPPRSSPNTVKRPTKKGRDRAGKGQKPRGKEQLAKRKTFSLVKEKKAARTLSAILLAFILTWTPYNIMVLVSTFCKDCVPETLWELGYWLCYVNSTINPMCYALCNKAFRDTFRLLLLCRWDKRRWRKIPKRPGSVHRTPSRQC

The target is the same in assay [13]. In words: Cholinergic receptor muscarinic 1 (CHRM1) small molecule agonists, cell-based qHTS assay (AID 1963589). Further: nearly all actives have a fitted effect of over 35% in size. A digest of the protocol: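 Agonist-mode calcium-flux screen: compounds at 15 concentrations, three independent runs, were pin-transferred onto dye-loaded human CHRM1-CHO cells. Fluorescence was then recorded kinetically every second over minutes.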

Assay [14] can be described thus: cAMP Responsive Elements (CRE) small molecule agonists, cell-based qHTS assay (AID 1963590). Put shortly:
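Agonist mode: compound added to CRE-bla HEK 293T cells (2,000/well, 18 h after plating) for 3 h at 37 C/5% CO2. Reporter activity detected via FRET beta-lactamase substrate, 2 h room-temperature loading.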

Assay [15] in a line: cAMP Responsive Elements (CRE) small molecule antagonists, cell-based qHTS assay (AID 1963591; active means well fitted inhibition curve with a large enough effect in the signal ratio in the repeat runs, not every such curve was filed as active; the % refers to the signal ratio; further: potency means the concentration at half of the fitted maximal effect). Put shortly: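 Antagonist mode: compounds are added alongside the adenylyl cyclase activator NKH477 (0.25 uM final) to CRE-bla HEK293T cells for 3 h. LiveBLAzer FRET substrate, 2 h at room temperature, reports bla expression.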
Assay [16] concerns the target Beta-2 adrenergic receptor (Homo sapiens) (UniProt P07550). Description: Adrenergic beta2 receptor (ADRB2) small molecule antagonists, cell-based qHTS assay (AID 1963592). Further: series mostly up to about 92 µM; nearly all actives have a fitted effect of over 50% in size. A digest of the protocol:
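Assay format: CHO-ADRB2 cells, 18-20hr seeding at 37C/5% CO2, then compound plus 1nM isoproterenol agonist mix for 0.5hr RT. Homogeneous time-resolved fluorescence cAMP detection after 1hr, expressed as 665/615 nm ratio.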

Assay [17] concerns the target D(2) dopamine receptor (Homo sapiens) (UniProt P14416). Description: Dopamine D2 receptor (DRD2) small molecule agonists, cell-based qHTS assay (AID 1963594). Further: nearly all actives have a fitted effect of over 35% in size. A digest of the protocol: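 HEK293 cells stably expressing human DRD2, pre-treated with PDE inhibitor Ro20-1724 (0.1 mM final) and compound 10 min at room temperature, then stimulated with NKH477 (200nM […]) for 30 min. cAMP read by HTRF (665/620 nm).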

Assay [18] has the same target. In words: Dopamine D2 receptor (DRD2) small molecule antagonists, cell-based qHTS assay (AID 1963595; active means well fitted inhibition curve with a large enough effect in the signal ratio in the repeat runs, with a control signal flat; the % refers to the signal ratio; further: potency means the concentration at half of the fitted maximal effect). A digest of the protocol:
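HTRF cAMP read-out at 665 and 620 nm emission (340 nm excitation). Antagonist mode: compounds were tested against 12 nM quinpirole in DRD2-HEK293 cells, with 200 nM NKH477 raising cAMP and 0.1 mM Ro20-1724 blocking its breakdown.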

The target in assay [19] is Beta-2 adrenergic receptor (Homo sapiens) (UniProt P07550). Description: Adrenergic beta2 receptor (ADRB2) small molecule agonists, cell-based qHTS assay (AID 1963593).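 Further: CHO cells stably overexpressing human ADRB2.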 Put shortly:
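CHO cells stably over-expressing ADRB2 were plated overnight at 37C, then dosed with compounds plus a stimulation mix containing 100uM IBMX and 25uM Ro-20-1724 for 0.5hr at room temperature. cAMP was measured by HTRF competition, 1hr.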

Assay [20] is described as follows: p53 small molecule agonists, cell-based qHTS assay with rat liver microsomes (AID 1963578). A digest of the protocol:
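p53RE-bla cells were exposed to compounds together with rat liver microsomes (0.5 mg/mL final) and NADPH (0.5 mg/mL final) for 16 h at 37 C, then read by LiveBLAzer beta-lactamase fluorescence after 2 h at room temperature.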

Several values for one entry are separate records, joined by “and”; a condition that tells them apart may be missing. Identical values can stand only once. Results filed as inconclusive are left out. Activity calls are given as the source filed them. Unless noted, the call rests on the fitted dose curve.

5-hydroxytryptamine receptor 2A (Homo sapiens), sequence (P28223 whole entry, looked up): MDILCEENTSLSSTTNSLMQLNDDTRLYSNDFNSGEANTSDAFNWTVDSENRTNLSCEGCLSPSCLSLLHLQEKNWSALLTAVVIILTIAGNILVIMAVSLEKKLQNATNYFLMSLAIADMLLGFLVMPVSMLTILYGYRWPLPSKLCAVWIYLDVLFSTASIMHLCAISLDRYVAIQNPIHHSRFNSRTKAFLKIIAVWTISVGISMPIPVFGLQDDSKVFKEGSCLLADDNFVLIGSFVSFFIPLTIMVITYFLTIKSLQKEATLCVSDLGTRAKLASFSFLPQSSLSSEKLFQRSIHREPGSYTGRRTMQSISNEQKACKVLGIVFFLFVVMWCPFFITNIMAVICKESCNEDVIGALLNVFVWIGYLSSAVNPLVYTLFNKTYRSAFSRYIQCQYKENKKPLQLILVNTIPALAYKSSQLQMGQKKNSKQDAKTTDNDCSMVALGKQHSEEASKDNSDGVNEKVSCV
D(2) dopamine receptor (Homo sapiens), sequence (P14416 whole entry, looked up): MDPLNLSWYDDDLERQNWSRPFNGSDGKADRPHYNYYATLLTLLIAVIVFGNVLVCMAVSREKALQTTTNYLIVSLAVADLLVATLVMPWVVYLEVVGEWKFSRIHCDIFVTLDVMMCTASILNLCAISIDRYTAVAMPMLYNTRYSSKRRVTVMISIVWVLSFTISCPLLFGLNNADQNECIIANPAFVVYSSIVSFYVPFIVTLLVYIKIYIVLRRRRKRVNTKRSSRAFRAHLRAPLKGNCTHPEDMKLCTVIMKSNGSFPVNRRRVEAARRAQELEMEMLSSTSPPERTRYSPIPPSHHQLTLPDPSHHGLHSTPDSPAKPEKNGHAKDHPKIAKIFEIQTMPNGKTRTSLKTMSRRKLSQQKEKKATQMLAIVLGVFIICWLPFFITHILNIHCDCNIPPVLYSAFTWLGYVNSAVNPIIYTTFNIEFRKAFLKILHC
Beta-2 adrenergic receptor (Homo sapiens), sequence (P07550 whole entry, looked up): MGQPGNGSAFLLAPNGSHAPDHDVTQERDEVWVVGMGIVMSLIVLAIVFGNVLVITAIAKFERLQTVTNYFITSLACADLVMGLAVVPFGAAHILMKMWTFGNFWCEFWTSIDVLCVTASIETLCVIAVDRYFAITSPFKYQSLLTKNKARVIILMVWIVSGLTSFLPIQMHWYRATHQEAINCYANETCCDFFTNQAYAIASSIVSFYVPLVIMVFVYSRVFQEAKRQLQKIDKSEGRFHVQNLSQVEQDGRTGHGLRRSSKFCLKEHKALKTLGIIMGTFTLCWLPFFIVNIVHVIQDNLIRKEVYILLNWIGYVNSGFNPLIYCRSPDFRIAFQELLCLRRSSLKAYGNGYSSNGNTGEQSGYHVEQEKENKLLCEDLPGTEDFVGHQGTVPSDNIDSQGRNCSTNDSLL

As to `IC(I)I`, the Potency entry in assay [1], in assay [2], in [3], in [4], in [5] and in assay [6] was “inactive” in each case. Further, the Potency entry in assay [7], in assay [8], in assay [9], in [10], in assay [11] and in assay [12] was “inactive” in each case. Besides, the Potency entry in assay [13], in assay [14], in [15], in assay [16], in assay [17] and in assay [18] was “inactive” in each case.
As for `CCC(C)(C)C`, the Potency entry in assay [1], in assay [2], in [3], in [4], in assay [5] and in assay [6] was “inactive” each time. The Potency entry in assay [7], in assay [9], in [10], in assay [11], in assay [12] and in [13] was “inactive” throughout. The Potency entry in assay [14], in assay [15], in [16], in [17] and in assay [18] was “inactive” throughout.
Take `OC1(c2ccc(Cl)cc2)CCNCC1`: the Potency result in assay [1], in [2], in assay [3], in assay [4], in assay [5] and in [6] was “inactive” throughout. In addition, the Potency result in assay [7], in [8], in assay [9], in assay [10], in assay [11] and in assay [12] was “inactive” each time. The Potency result in [15], in assay [16], in assay [19] and in assay [18] was “inactive” throughout.
Consider `CCCCC(CC)COC(=O)c1ccc(O)cc1` (configuration not stated), for which the Potency entry in [1], in assay [2], in assay [3], in assay [4], in assay [5] and in assay [20] was “inactive” in each case. The Potency entry in assay [11], in assay [12], in [13], in assay [16], in assay [17] and in assay [18] was “inactive” each time. Moreover, the Potency in assay [6] is 40.8 µM (active); in [7], 45.8 µM (active); in [8], 40.6 µM (active); in assay [10] it was 37.5 µM (active); in assay [15] it was 40.3 µM (active).
`Clc1ccc2c(c1)C(N1CCNCC1)=Nc1ccccc1O2`: the Potency result in assay [1], in assay [2], in [3], in assay [4], in assay [6] and in assay [7] was “inactive” throughout. The Potency entry in assay [14], in [15], in [16] and in [17] was “inactive” in each case. Besides, the Potency in [18] is 13.7 µM (active) and 8.41 µM (active).
In the case of `C=C(C)C(=O)OC(C)C`, the Potency result in assay [1], in [2], in assay [3], in assay [4], in assay [20] and in [6] was “inactive” in each case. In addition, the Potency entry in assay [7], in assay [8], in assay [9], in assay [10], in assay [11] and in [12] was “inactive” each time. The Potency entry in [13], in assay [14], in [15], in assay [16], in assay [19] and in assay [17] was “inactive” throughout. Moreover, the Potency result in assay [18] was “inactive”.
As for `COc1c(Cl)ccc(Cl)c1C(=O)O`, the Potency entry in assay [1], in assay [2], in assay [3], in assay [4], in [6] and in assay [7] was “inactive” in each case. Moreover, the Potency entry in assay [8], in assay [10], in [11], in [13], in assay [14] and in assay [15] was “inactive” throughout. Also, the Potency result in assay [16], in [19], in assay [17] and in assay [18] was “inactive” throughout.
On to `COC(=O)N[C@H](C(=O)N[C@@H](Cc1ccccc1)[C@@H](O)CN(Cc1ccc(-c2ccccn2)cc1)NC(=O)[C@@H](NC(=O)OC)C(C)(C)C)C(C)(C)C`, for which the Potency entry in assay [1], in assay [2], in assay [3], in assay [4], in assay [5] and in [20] was “inactive” each time. In addition, the Potency entry in assay [6], in assay [7], in [9], in assay [10], in assay [11] and in assay [12] was “inactive” each time. The Potency result in [13], in [14], in assay [15], in assay [16], in [17] and in [18] was “inactive” throughout.

(Values after PubChem BioAssay (Tox21).)
